Results taken from PubChem BioAssay AID1159580 (chemical genetic matrix, 2015).
Out of some 5,500 compounds screened, about 2,000 (36%) were called active. About 18% were inconclusive and are not listed. No stated cut-off is given here; in the data, active means normalized growth mostly below about 0.91 (no sharp cut-off); inconclusive means no clear call, values can overlap the other calls; inactive means mostly above about 0.92. The list shows a part of the results.

Test: chemical genetic growth profiling, strain panel (AID 1159580);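 further: tested at 20 µM; growth read once vehicle control cultures reached saturation at 30 °C; 1 = growth at the plate median or of vehicle wells; lower values mean less growth of the strain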
Conditions: growth OD
[1] = S. cerevisiae deletion strains, locus YAL013W, strain DEP1, active compounds read low
[2] = S. cerevisiae deletion strains, locus YBR229C, strain ROT2, active compounds read low
[3] = S. cerevisiae deletion strains, locus YDL101C, strain DUN1, active compounds read low
[4] = S. cerevisiae deletion strains, locus YDR150W, strain NUM1, active compounds read low
[5] = S. cerevisiae deletion strains, locus YEL061C, strain CIN8, active compounds read low
[6] = S. cerevisiae deletion strains, locus YGR078C, strain PAC10, active compounds read low
[7] = S. cerevisiae deletion strains, locus YGR229C, strain SMI1, active compounds read low
[8] = S. cerevisiae deletion strains, locus YHR030C, strain SLT2, active compounds read low
[9] = S. cerevisiae deletion strains, locus YHR087W, strain rtc3, active compounds read low
[10] = S. cerevisiae deletion strains, locus YJR043C, strain POL32, active compounds read low
[11] = S. cerevisiae deletion strains, locus YJR075W, strain HOC1, active compounds read low
[12] = S. cerevisiae deletion strains, locus YLR039C, strain RIC1, active compounds read low
[13] = S. cerevisiae deletion strains, locus YLR058C, strain SHM2 (second series), active compounds read low
[14] = S. cerevisiae deletion strains, locus YLR085C, strain ARP6, active compounds read low
[15] = S. cerevisiae deletion strains, locus YLR262C, strain YPT6, active compounds read low
[16] = S. cerevisiae deletion strains, locus YML094W, strain GIM5, active compounds read low
[17] = S. cerevisiae deletion strains, locus YMR219W, strain ESC1, active compounds read low
[18] = S. cerevisiae deletion strains, locus YMR263W, strain SAP30, active compounds read low
[19] = S. cerevisiae deletion strains, locus YNL153C, strain GIM3, active compounds read low
[20] = S. cerevisiae deletion strains, locus YNL298W, strain CLA4 (second series), active compounds read low
[21] = S. cerevisiae deletion strains, locus YNL322C, strain KRE1, active compounds read low
[22] = S. cerevisiae deletion strains, locus YNR030W, strain Alg12, active compounds read low
[23] = S. cerevisiae deletion strains, locus YPL055C, strain LGE1, active compounds read low
[24] = S. cerevisiae deletion strains, locus YPL241C, strain CIN2, active compounds read low
[25] = S. cerevisiae deletion strains, locus YPR135W, strain CTF4, active compounds read low
[26] = S. cerevisiae deletion strains, locus YDL134C, strain PPH21, active compounds read low
[27] = S. cerevisiae deletion strains, locus YOL006C, strain TOP1, active compounds read low
[28] = S. cerevisiae deletion strains, locus YHR079C, strain IRE1, active compounds read low
[29] = S. cerevisiae deletion strains, locus YJL095W, strain BCK1, active compounds read low
[30] = S. cerevisiae deletion strains, locus YJR066W, strain TOR1, active compounds read low
[31] = S. cerevisiae deletion strains, locus YLR113W, strain HOG1, active compounds read low
[32] = S. cerevisiae deletion strains, locus YNL183C, strain NPR1, active compounds read low
[33] = S. cerevisiae deletion strains, locus YOR231W, strain MKK1, active compounds read low
[34] = S. cerevisiae deletion strains, locus YPL256C, strain CLN2, active compounds read low

Measured: normalized growth

CN1CCCC12NCCc1c2[nH]c2ccccc12 (stereo unspecified)
inactive: [1] 0.993 | [2] 1 | [3] 1 | [4] 0.98 | [5] 0.998 | [6] 0.993 | [7] 0.997 | [8] 0.981 | [9] 0.986 | [10] 0.999 | [11] 0.973 | [12] 0.976 | [13] 0.987 | [14] 0.991 | [15] 0.976 | [16] 1.06 | [17] 1.01 | [18] 0.985 | [19] 1 | [20] 0.982 | [21] 1 | [22] 0.965 | [23] 1.01 | [24] 0.969 | [25] 1.03

c1ccc2c(c1)CCc1c-2[nH]c2ccccc12
active: [1] 0.641 | [2] 0.682 | [3] 0.62 | [26] 0.461 | [4] 0.704 | [5] 0.415 | [6] 0.732 | [7] 0.735 | [8] 0.137 | [9] 0.748 | [10] 0.751 | [11] 0.562 | [12] 0.162 | [13] 0.827 | [14] 0.109 | [15] 0.142 | [16] 0.467 | [17] 0.783 | [18] 0.634 | [19] 0.7 | [20] 0.23 | [21] 0.91 | [22] 0.418 | [27] 0.115 | [23] 0.322 | [24] 0.416 | [25] 0.294

CC(C)=CCC/C(C)=C/CC/C(C)=C/CC/C(C)=C/CO
inactive: [8] 1.06 | [28] 1.05 | [29] 1.04 | [30] 0.944 | [31] 0.975 | [32] 0.932 | [33] 0.998 | [34] 1.08

CC(C)=CCC/C(C)=C/CC/C(C)=C/CO
active: [8] 0.416 | [28] 0.506 | [29] 0.609 | [30] 0.804 | [31] 0.35 | [32] 0.732 | [33] 0.407 | [34] 0.388

C=C[C@](C)(O)CCC=C(C)C
inactive: S. cerevisiae deletion strains, locus YBR021W, strain FUR4, active compounds read low 1.01 | [2] 1 | S. cerevisiae deletion strains, locus YCL029C, strain bik1, active compounds read low 1.02 | S. cerevisiae deletion strains, locus YDL035C, strain GPR1, active compounds read low 1.04 | S. cerevisiae deletion strains, locus YDL074C, strain BRE1, active compounds read low 1.06 | [3] 1.01 | [26] 1 | S. cerevisiae deletion strains, locus YDL185W, strain tfp1, active compounds read low 1.02 | S. cerevisiae deletion strains, locus YDL192W, strain arf1, active compounds read low 1.01 | S. cerevisiae deletion strains, locus YDR101C, strain arx1, active compounds read low 1.04 | S. cerevisiae deletion strains, locus YDR162C, strain NBP2, active compounds read low 1 | S. cerevisiae deletion strains, locus YDR318W, strain mcm21, active compounds read low 0.986 | S. cerevisiae deletion strains, locus YDR388W, active compounds read low 1.01 | S. cerevisiae deletion strains, locus YDR502C, strain sam2, active compounds read low 0.999 | [5] 1 | S. cerevisiae deletion strains, locus YER110C, active compounds read low 1.01 | S. cerevisiae deletion strains, locus YER155C, strain BEM2, active compounds read low 1.01 | S. cerevisiae deletion strains, locus YER167W, strain BCK2, active compounds read low 1.01 | S. cerevisiae deletion strains, locus YGL078C, strain dbp3, active compounds read low 1.02 | S. cerevisiae deletion strains, locus YGL086W, strain mad1, active compounds read low 1.05 | S. cerevisiae deletion strains, locus YGL248W, strain PDE1, active compounds read low 0.995 | S. cerevisiae deletion strains, locus YGR135W, strain pre9, active compounds read low 1.01 | S. cerevisiae deletion strains, locus YGR252W, strain gcn5, active compounds read low 0.977 | [8] 1.01 | S. cerevisiae deletion strains, locus YHR079C, strain IRE1 (second series), active compounds read low 1.01 | S. cerevisiae deletion strains, locus YHR094C, strain hxt1, active compounds read low 1.01 | S. cerevisiae deletion strains, locus YHR129C, strain ARP1, active compounds read low 1.02 | S. cerevisiae deletion strains, locus YHR200W, strain rpn10, active compounds read low 1.01 | S. cerevisiae deletion strains, locus YIL066C, strain RNR3, active compounds read low 1.01 | S. cerevisiae deletion strains, locus YIL073C, strain SPO22, active compounds read low 1.03 | S. cerevisiae deletion strains, locus YIL125W, strain kgd1, active compounds read low 1.02 | S. cerevisiae deletion strains, locus YIR030C, strain dcg1, active compounds read low 0.998 | [29] 0.988 | S. cerevisiae deletion strains, locus YJL134W, strain LCB3, active compounds read low 0.999 | S. cerevisiae deletion strains, locus YJL168C, strain set2, active compounds read low 1.01 | S. cerevisiae deletion strains, locus YJL187C, strain SWE1 (second series), active compounds read low 1 | [10] 1.04 | [11] 1 | S. cerevisiae deletion strains, locus YKL009W, strain mrt4, active compounds read low 1.05 | S. cerevisiae deletion strains, locus YKL068W, active compounds read low 1 | S. cerevisiae deletion strains, locus YKL085W, strain MDH1 (second series), active compounds read low 0.995 | S. cerevisiae deletion strains, locus YKL085W, strain MDH1, active compounds read low 0.995 | S. cerevisiae deletion strains, locus YKL190W, strain CNB1, active compounds read low 1 | S. cerevisiae deletion strains, locus YKR001C, strain vps1, active compounds read low 1.06 | [12] 1.03 | S. cerevisiae deletion strains, locus YLR058C, strain SHM2, active compounds read low 0.997 | S. cerevisiae deletion strains, locus YLR102C, strain apc9, active compounds read low 1.01 | [15] 1.01 | S. cerevisiae deletion strains, locus YLR268W, strain sec22, active compounds read low 1.06 | S. cerevisiae deletion strains, locus YLR330W, strain CHS5, active compounds read low 1.02 | S. cerevisiae deletion strains, locus YLR342W, strain FKS1 (second series), active compounds read low 1.05 | S. cerevisiae deletion strains, locus YLR371W, strain rom2, active compounds read low 1.02 | S. cerevisiae deletion strains, locus YLR418C, strain cdc73, active compounds read low 0.984 | S. cerevisiae deletion strains, locus YML016C, strain PPZ1, active compounds read low 1.01 | S. cerevisiae deletion strains, locus YML032C, strain rad52, active compounds read low 0.973 | S. cerevisiae deletion strains, locus YML124C, strain tub3, active compounds read low 0.999 | S. cerevisiae deletion strains, locus YMR078C, strain ctf18, active compounds read low 1.01 | S. cerevisiae deletion strains, locus YMR223W, strain ubp8, active compounds read low 0.994 | S. cerevisiae deletion strains, locus YMR307W, strain GAS1, active compounds read low 1.03 | S. cerevisiae deletion strains, locus YNL067W, strain RPL9B, active compounds read low 1.01 | S. cerevisiae deletion strains, locus YNL233W, strain BNI4, active compounds read low 1 | S. cerevisiae deletion strains, locus YNL250W, strain rad50, active compounds read low 1.02 | S. cerevisiae deletion strains, locus YNL271C, strain bni1, active compounds read low 1.01 | S. cerevisiae deletion strains, locus YNL298W, strain CLA4, active compounds read low 1.02 | S. cerevisiae deletion strains, locus YNL307C, strain MCK1, active compounds read low 1.03 | [21] 1 | S. cerevisiae deletion strains, locus YNR052C, strain pop2, active compounds read low 0.997 | [27] 1.1 | S. cerevisiae deletion strains, locus YOL012C, strain htz1 1.44 | S. cerevisiae deletion strains, locus YOL147C, strain pex11, active compounds read low 1 | S. cerevisiae deletion strains, locus YOR061W, strain CKA2, active compounds read low 1 | S. cerevisiae deletion strains, locus YOR069W, strain VPS5, active compounds read low 1.01 | S. cerevisiae deletion strains, locus YOR136W, strain idh2, active compounds read low 1.01 | S. cerevisiae deletion strains, locus YOR144C, strain elg1, active compounds read low 1.01 | S. cerevisiae deletion strains, locus YOR184W, strain ser1, active compounds read low 1.05 | S. cerevisiae deletion strains, locus YOR316C, strain cot1, active compounds read low 1.01 | [24] 0.998 | S. cerevisiae deletion strains, locus YPR119W, strain clb2, active compounds read low 1 | S. cerevisiae deletion strains, locus YPR141C, strain kar3, active compounds read low 1 | S. cerevisiae deletion strains, locus YPR163C, strain tif3, active compounds read low 1 | S. cerevisiae deletion strains, locus YPR167C, strain met16, active compounds read low 0.999 | S. cerevisiae deletion strains, strain wtn01, active compounds read low 1.07 | S. cerevisiae strains, strain wild type, active compounds read low 1.01
